Measured potencies and affinities stand elsewhere. The source made the active and inactive calls.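 The calls were made as follows: active = fitted concentration giving half the maximal Nile Red retention below 100 µM; inactive = the rest.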
Molecular target: Multidrug resistance protein CDR1 (Candida albicans) (UniProt P43071)
Experiment: CaCdr1 efflux pump inhibitor potency, dose response, singleplex, Cherry Pick2 set (AID 623996)
Settings: S. cerevisiae AD/CaCDR1, Nile Red efflux inhibition, flow cytometry; series mostly up to 100 µM; efflux inhibition response: at the top concentration

Sequence of Multidrug resistance protein CDR1 (Candida albicans) (P43071 whole entry, looked up): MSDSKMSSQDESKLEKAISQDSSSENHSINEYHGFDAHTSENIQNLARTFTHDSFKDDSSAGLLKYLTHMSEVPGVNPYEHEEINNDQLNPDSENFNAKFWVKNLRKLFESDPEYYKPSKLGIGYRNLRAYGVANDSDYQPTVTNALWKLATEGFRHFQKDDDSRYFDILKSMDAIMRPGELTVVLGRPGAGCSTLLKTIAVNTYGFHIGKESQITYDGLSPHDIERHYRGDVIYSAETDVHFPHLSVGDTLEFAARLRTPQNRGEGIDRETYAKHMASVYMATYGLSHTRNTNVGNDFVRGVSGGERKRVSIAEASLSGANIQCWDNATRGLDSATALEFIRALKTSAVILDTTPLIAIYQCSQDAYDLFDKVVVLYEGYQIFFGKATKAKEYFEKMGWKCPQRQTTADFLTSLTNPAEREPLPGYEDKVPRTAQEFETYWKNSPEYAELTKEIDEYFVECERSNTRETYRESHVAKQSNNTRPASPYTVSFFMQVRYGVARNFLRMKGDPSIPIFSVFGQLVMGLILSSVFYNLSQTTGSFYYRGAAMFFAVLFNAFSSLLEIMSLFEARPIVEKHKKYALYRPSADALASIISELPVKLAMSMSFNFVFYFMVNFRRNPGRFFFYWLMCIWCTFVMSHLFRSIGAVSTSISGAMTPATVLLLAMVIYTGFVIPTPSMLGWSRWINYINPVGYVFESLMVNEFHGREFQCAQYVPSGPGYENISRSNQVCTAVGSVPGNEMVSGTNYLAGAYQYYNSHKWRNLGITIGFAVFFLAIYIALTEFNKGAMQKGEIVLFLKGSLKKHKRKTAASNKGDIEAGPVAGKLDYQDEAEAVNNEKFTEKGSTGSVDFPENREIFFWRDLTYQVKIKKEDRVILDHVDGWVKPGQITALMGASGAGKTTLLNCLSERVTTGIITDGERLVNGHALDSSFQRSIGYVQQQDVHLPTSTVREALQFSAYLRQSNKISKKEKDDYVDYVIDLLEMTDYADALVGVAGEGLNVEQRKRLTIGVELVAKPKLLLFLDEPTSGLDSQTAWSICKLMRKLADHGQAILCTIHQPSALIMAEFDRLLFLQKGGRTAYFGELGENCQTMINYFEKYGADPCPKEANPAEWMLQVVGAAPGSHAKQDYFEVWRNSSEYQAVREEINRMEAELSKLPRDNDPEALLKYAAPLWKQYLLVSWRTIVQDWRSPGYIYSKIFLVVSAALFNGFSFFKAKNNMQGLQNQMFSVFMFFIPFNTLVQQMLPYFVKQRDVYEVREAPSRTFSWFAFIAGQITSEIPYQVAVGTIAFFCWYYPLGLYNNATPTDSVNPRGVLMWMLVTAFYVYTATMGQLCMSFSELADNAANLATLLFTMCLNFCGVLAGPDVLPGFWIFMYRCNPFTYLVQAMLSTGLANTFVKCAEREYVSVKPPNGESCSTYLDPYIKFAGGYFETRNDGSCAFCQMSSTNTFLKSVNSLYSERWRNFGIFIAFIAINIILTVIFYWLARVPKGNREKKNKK

SMILES	efflux inhibition response	outcome
COc1ccc(-c2c[n+](CC(=O)N3c4ccccc4Sc4ccccc43)c3n2CCC3)cc1	-1.3% (inactive)	–
O=C(C[n+]1cc(-c2ccccc2)n2c1CCC2)N1c2ccccc2Sc2ccccc21	-1.96% (inactive)	–
CCOc1cccc2sc(NC(=O)c3ccc(Br)s3)nc12	-1.5% (inactive)	–
COc1ccc(O)c(C(=O)c2cnc3c(c2)CN(C)C(=O)N3)c1	0.22% (inactive)	–
Cc1ccc(C2CC(c3ccccc3)=NN2c2ccc(S(N)(=O)=O)cc2)cc1 (stereo unspecified)	-0.8% (inactive)	–
Cc1ccc2c(c1)[C@H]1[C@H](CO2)[C@H](c2ccccc2)[C@]2(C)C(=O)Nc3cc(F)c(F)cc3C(=O)N12	-1.06% (inactive)	–
O=C(C1CCCN(c2ncnc3c2nc2n3CCCCC2)C1)N1CCN(c2cccc(Cl)c2)CC1 (stereo unspecified)	-1.77% (inactive)	–
CC(C)C(=O)N1CCN(c2ccccc2NC(=O)c2ccc3c(c2)OCCO3)CC1	-2.13% (inactive)	–
CCc1ccc(C2=NN(c3ccc(S(N)(=O)=O)cc3)C(c3ccc(F)cc3)C2)cc1 (stereo unspecified)	-1.14% (inactive)	–
CN1Cc2cc(C(=O)c3ccccc3O)cnc2NC1=O	-3.93% (inactive)	–
COc1ccc(CN2C(=O)C(C)Nc3ncnc(N4CCN(c5ccccc5)CC4)c32)cc1 (stereo unspecified)	1.03% (inactive)	–
COc1ccc(N2CCN(C(=O)C3CCCN(c4ncnc5c4nc4n5CCCCC4)C3)CC2)cc1 (stereo unspecified)	-3.49% (inactive)	–
COc1ccc2nc(NC(=O)c3cccs3)sc2c1	-4.24% (inactive)	–
COc1ccc(CNC(=O)C(C#N)c2nc3ccccc3nc2N2CCN(C)CC2)cc1 (stereo unspecified)	–	inactive
NS(=O)(=O)c1ccc(N2N=C(c3ccccc3)CC2c2ccccc2)cc1 (stereo unspecified)	-3.44% (inactive)	–
O=C1C(Cc2ccccc2)Nc2ncnc(N3CCN(c4ccccc4)CC3)c2N1Cc1ccccc1 (stereo unspecified)	17.1% (inactive)	–
